# From PubChem BioAssay (NCATS)
# Inconclusive results are not listed. Entries that show only a call come without a potency. The source made the active and inactive calls. Calls come from the whole dose curve; as a rule, active = well fitted cell-killing curve with a large enough effect; inconclusive = small, poorly fitted or top-dose-only effect; inactive = no such curve, though single readings can be large or run the other way.
# Experiment: qHTS of pediatric cancer cell lines to identify multiple opportunities for drug repurposing: Confirmatory screen for U-2 OS cells (AID 1347122); note: nearly all actives have a fitted effect of over 65% in size
# Settings: U-2 OS osteosarcoma cell viability; series mostly up to 45.9 µM
# Description: Drug repurposing or repositioning has been offered as a strategy for drug development in oncology programs. This approach has special potential for childhood cancers and other rare or orphan diseases, where the expected return on new drug development has been a disincentive to pharmaceuticals.
# In this project we exploit the poly-pharmacology of drugs to discover new indications via phenotypic screening of a panel of 19 well-characterized cell lines derived from solid tumors seen in children and adolescents. The goal is to identify approved drugs with previously unrecognized anticancer properties that has the potential to reveal new mechanisms and biological processes involved in carcinogenesis or drug resistance. We employed a titration-based paradigm (quantitative high-throughput screening or qHTS), where all compounds were tested at multiple concentrations for their effect on cell viability. Concentration-response curves (CRCs) were derived directly from the primary screen, and both potency and efficacy values were used to identify compounds with robust bioactivity profiles. We screened the NIH Chemical Genomics Center (NCGC) Pharmaceutical Collection (NPC) and Mechanism Interrogation Plate (MIPE) small molecule collections of approved and investigational compounds against these cell lines; and measured metabolically active cells after 48 hours of compound treatment as a proxy for cell viability.
# Assay Submitter: Nathalia J. Martinez, National Center for Advancing Translational Sciences, National Institutes of Health, Rockville, MD, USA; email: natalia.martinez@nih.gov
# [1] Shen, M et al. Quantitative high-throughput phenotypic screening of pediatric cancer cell lines identifies multiple opportunities for drug repurposing. Oncotarget 2017 Dec 19;9(4):4758-4772. PMID 29435139.
# The cells were obtained from University of North Carolina (UNC), Pediatric Preclinical Testing Program (PPT), and Coriell Institute (CI).
# qHTS cell viability assay:
# Cells were assayed in growth media at a density of 500-1,000 cells/well. Five microliters of cells were dispensed into 1,536-well, white, solid-bottom, TC-treated plates (Greiner Bio One) using a multidrop dispenser and incubated at 37 degrees C, 5% CO2, under a humidified atmosphere for 5 hours. Twenty-three nanoliters of compounds and controls (neutral control DMSO or positive control bortezomib at final concentration of 2.3 µM) were subsequently transferred by Kalypsys pintool. For primary screens, the MIPE collection was tested at 11-point dilutions (final concentrations range from 0.78 nM to 46 µM) and the NPC collection at 8-point dilutions (final concentrations range from 0.59 nM to 46 µM). Compounds tested in follow-up screens were assayed at 11-point dilutions. Cells were incubated for 48 hours, followed by addition of 3 µL of CellTiter-Glo (Promega). After a 15 min incubation at room temperature, samples were analyzed for luminescence intensity using a ViewLux High-throughput CCD imager equipped with clear filters.
# Potency is the fitted concentration of half-maximal effect.
SMILES,outcome,Potency
CCN[C@@H]1C[C@H](N)[C@@H](OC2OC(CN)=CCC2N)[C@H](O)[C@H]1O[C@H]1OC[C@](C)(O)[C@H](NC)[C@H]1O (stereo partly drawn),inactive [at 0.556 µM],
CCN(CC)CCOc1ccc2c(c1)C(=O)c1cc(OCCN(CC)CC)ccc1-2,,inactive
O=C(Oc1cccc2cccnc12)c1ccccc1,,inactive
CCN1/C(=C/C=C/c2sc3ccccc3[n+]2CC)Sc2ccccc21,,811 nM (active)
C[C@H]1O[C@@H](O[C@H]2CC[C@@]3(C)[C@H](CC[C@@H]4[C@@H]3C[C@@H](O)[C@]3(C)[C@@H](C5=CC(=O)OC5)CC[C@]43O)C2)C[C@H](O)[C@@H]1O[C@H]1C[C@H](O)[C@H](O[C@H]2C[C@H](O)[C@H](O[C@@H]3O[C@H](CO)[C@@H](O)[C@H](O)[C@H]3O)[C@@H](C)O2)[C@@H](C)O1,,293 nM (active)
O=[N+]([O-])c1ccc(/C=N\O)o1,,4140 nM (active)
C[C@@]12C(=O)OC(=O)[C@]1(C)C1CCC2O1,,2930 nM (active)
CCCCCCCCCCCCOCCOCCOCCOCCOCCOCCOCCOCCOCCO,,14700 nM (active)
C=C[C@@]1(C)CC(=O)[C@]2(O)[C@@]3(C)[C@@H](O)CCC(C)(C)[C@@H]3[C@H](O)[C@H](OC(C)=O)[C@@]2(C)O1,,inactive
CC1CCc2c(N3CCC(O)CC3)c(F)cc3c(=O)c(C(=O)O)cn1c23 (stereo not drawn),,inactive
Nc1nc(Cl)nc2c1ncn2[C@@H]1O[C@H](CO)[C@@H](O)[C@@H]1F,,inactive
CCCCCCCCCCC[C@@H](C[C@@H]1OC(=O)[C@H]1CCCCCC)OC(=O)[C@H](CC(C)C)NC=O,,inactive
NC(N)=NN=C(/C=C/c1ccc([N+](=O)[O-])o1)/C=C/c1ccc([N+](=O)[O-])o1,,inactive
